Experimental data: the supplement of paper PMC10849652
The full data set covers some 8,800 targets. This sample favours those with a hit. About 0.5% of all pairs of compound and target were hits. A number with no mark means an inactive call.

Assays:
Experiment in all cases: log2 fold change, soluble protein after heating vs DMSO (PISA); higher = thermal stabilisation; K562 lysate, 10 uM; active = over 0.2 and 3.5 SD of the protein, either way, in both replicates (recomputed)
[1] = compound: C1=CC=C(C=C1)[C@H](COC2=CC3=C(C=C2)NC(=O)N3)NC(=O)C4=CC=CN(C4=O)CC5=CC(=C(C=C5)F)F
Outline: (§1)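 Following dounce homogenisation of K562 pellets in PBS pH 7.4 with 1 mM MgCl2, crude extract at 1 mg/mL protein was incubated for 30 min with 10 μM compound. Aliquots were then heated for 3 min over 48°C-58°C and pooled, NP-40 was added to 0.5% at 4°C, and soluble protein was recovered as the supernatant at 21,000xg for 90 min. Channel-sum-equalised TMTpro 16plex LC-MS/MS quantified this protein. Each value, from duplicates, is a log-two fold change in thermal stability relative to solvent controls.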

[2] = compound: CC1=C(SC2=C1C(=N[C@H](C3=NN=C(N32)C)CC(=O)N)C4=CC=C(C=C4)Cl)C
Outline: as §1

[3] = compound: CC1=C2C(=CC=C1)N=C(N(C2=O)C3=CC=CC=C3C)CN4C=NC5=C(N=CN=C54)N
Outline: as §1

[4] = compound: Cc1sc2c(c1C)C(c1ccc(Cl)cc1)=N[C@@H](CC(=O)OC(C)(C)C)c1nnc(C)n1-2
Outline: as §1

[5] = compound: c1ccc([C@@H]2C[C@H]2NC2CCNCC2)cc1
Outline: as §1

UniProt Q96SB8, sequence (Q96SB8 whole entry, looked up): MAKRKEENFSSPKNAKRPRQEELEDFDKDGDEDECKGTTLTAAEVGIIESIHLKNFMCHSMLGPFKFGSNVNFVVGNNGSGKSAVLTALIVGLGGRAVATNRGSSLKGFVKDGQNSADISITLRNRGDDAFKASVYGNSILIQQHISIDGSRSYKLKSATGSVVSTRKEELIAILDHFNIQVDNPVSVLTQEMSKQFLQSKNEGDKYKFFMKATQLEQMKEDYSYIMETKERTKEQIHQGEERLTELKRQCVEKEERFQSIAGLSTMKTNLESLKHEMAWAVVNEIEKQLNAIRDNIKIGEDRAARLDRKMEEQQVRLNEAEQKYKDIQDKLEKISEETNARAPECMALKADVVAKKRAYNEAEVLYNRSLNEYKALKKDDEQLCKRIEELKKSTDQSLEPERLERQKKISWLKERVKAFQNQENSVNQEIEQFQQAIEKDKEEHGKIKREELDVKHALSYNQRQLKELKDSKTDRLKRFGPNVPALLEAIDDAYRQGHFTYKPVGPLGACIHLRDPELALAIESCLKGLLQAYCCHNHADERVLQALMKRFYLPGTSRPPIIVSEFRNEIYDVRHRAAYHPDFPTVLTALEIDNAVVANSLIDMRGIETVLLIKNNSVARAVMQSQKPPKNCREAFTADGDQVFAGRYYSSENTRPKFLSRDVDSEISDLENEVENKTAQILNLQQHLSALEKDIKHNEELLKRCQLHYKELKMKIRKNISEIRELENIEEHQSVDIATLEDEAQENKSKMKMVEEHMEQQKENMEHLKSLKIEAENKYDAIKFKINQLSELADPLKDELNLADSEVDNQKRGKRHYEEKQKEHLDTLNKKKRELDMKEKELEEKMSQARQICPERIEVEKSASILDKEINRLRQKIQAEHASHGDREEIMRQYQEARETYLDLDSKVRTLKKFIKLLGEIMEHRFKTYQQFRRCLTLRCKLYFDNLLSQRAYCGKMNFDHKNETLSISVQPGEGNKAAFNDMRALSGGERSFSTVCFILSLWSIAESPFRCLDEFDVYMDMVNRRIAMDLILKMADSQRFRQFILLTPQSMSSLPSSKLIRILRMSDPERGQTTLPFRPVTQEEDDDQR
UniProt P61011, sequence (P61011 whole entry, looked up): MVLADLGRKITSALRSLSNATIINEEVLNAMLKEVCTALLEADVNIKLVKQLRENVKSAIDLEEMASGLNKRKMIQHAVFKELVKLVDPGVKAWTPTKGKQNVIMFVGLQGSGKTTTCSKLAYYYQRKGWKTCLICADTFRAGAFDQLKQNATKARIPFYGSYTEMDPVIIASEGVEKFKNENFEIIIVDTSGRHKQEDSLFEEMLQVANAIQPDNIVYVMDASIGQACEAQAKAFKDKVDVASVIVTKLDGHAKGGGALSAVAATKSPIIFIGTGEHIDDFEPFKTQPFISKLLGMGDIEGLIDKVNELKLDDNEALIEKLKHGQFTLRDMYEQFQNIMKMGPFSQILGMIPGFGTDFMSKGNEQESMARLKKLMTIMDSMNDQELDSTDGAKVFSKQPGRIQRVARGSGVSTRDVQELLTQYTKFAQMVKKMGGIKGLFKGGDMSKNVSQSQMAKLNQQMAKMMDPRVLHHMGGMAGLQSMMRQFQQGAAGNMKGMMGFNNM
UniProt P50225, sequence (P50225 whole entry, looked up): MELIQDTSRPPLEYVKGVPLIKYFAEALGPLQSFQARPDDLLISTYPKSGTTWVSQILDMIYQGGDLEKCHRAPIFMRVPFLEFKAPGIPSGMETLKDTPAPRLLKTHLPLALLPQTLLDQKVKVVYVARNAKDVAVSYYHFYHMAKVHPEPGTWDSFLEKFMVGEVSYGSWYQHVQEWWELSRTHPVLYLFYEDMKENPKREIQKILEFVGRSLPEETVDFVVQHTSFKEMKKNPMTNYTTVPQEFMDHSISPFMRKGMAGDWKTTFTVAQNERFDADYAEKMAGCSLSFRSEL
UniProt Q01130, sequence (Q01130 whole entry, looked up): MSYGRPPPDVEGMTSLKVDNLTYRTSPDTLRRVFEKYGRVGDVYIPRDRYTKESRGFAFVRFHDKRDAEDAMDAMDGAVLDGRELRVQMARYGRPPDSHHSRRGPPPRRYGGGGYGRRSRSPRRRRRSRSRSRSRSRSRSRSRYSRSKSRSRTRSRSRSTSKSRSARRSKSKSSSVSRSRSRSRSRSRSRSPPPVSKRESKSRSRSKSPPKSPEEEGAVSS
UniProt Q8TBC3, sequence (Q8TBC3 whole entry, looked up): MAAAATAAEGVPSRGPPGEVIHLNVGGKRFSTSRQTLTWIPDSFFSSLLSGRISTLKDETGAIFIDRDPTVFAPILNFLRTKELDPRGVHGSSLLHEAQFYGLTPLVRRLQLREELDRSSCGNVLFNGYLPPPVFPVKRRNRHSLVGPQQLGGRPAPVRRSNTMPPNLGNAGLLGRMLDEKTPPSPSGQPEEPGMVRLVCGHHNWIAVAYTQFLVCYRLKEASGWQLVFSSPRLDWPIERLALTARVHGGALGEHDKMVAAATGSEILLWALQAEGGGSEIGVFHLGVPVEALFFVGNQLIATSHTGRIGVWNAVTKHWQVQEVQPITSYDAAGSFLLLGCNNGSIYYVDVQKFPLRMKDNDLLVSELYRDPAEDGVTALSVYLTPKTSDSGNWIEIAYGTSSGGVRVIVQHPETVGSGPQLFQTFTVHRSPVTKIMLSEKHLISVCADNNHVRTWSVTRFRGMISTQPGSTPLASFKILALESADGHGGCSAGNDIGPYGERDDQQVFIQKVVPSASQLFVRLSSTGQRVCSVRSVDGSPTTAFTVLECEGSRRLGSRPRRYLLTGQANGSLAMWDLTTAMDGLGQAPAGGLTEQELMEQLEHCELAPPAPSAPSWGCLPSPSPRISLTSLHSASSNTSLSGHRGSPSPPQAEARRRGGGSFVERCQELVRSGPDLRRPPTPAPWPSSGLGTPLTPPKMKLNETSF
UniProt Q9C0B7, sequence (Q9C0B7 whole entry, looked up): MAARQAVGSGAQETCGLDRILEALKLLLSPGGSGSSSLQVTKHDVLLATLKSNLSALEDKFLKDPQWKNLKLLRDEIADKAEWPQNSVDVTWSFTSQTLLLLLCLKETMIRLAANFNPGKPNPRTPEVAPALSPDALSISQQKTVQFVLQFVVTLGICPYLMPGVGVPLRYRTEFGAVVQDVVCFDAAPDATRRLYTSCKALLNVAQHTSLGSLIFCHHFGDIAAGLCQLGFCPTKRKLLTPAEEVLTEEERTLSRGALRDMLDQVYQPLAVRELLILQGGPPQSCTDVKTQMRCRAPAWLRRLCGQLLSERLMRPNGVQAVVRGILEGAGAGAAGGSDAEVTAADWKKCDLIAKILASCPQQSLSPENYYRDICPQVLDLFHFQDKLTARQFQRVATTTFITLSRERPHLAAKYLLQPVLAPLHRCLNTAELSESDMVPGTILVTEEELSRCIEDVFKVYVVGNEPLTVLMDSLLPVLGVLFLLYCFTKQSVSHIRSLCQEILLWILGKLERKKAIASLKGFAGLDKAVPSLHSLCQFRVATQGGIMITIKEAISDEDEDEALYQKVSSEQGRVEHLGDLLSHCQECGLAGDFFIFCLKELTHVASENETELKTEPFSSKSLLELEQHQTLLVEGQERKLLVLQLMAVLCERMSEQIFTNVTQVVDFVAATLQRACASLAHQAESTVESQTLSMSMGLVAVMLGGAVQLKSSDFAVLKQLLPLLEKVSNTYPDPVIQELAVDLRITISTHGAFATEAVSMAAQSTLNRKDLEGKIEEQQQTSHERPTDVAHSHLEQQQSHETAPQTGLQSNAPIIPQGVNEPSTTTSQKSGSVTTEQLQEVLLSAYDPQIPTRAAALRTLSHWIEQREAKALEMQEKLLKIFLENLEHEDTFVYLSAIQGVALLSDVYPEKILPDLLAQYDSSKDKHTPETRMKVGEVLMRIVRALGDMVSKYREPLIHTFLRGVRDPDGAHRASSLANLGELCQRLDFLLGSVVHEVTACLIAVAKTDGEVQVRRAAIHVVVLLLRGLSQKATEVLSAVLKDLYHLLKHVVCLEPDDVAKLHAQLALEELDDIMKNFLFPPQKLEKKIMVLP
UniProt Q8WUM9, sequence (Q8WUM9 whole entry, looked up): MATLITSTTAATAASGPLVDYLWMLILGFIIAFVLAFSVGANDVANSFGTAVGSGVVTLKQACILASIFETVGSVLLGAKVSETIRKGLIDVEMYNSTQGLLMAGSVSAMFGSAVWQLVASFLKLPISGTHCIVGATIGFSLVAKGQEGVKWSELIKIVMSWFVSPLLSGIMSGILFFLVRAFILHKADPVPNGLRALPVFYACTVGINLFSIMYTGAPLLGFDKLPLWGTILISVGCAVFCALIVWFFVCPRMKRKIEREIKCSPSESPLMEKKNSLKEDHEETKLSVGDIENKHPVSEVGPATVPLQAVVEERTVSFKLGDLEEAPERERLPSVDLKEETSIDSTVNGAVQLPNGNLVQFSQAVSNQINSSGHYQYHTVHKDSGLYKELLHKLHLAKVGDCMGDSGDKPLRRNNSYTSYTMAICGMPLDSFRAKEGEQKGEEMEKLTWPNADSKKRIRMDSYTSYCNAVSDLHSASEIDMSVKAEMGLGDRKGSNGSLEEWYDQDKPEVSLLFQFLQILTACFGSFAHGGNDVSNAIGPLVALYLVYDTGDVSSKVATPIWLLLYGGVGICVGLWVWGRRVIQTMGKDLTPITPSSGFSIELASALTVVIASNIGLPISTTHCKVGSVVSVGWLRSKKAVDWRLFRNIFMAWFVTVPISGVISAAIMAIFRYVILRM
UniProt Q9H2D1, sequence (Q9H2D1 whole entry, looked up): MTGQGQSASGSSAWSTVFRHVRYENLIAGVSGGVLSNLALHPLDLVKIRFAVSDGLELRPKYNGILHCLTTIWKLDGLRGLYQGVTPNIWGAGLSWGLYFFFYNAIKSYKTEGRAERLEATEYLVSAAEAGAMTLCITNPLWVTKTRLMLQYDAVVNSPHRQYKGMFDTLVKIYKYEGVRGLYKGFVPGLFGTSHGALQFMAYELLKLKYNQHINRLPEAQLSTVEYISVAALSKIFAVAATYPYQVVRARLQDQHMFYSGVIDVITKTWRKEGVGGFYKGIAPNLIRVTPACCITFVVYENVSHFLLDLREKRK
UniProt Q8NHG7, sequence (Q8NHG7 whole entry, looked up): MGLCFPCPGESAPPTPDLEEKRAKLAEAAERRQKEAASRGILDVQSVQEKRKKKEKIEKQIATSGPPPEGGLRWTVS

Row | Target | log2 fold change [1] | log2 fold change [2] | log2 fold change [3] | log2 fold change [4] | log2 fold change [5]
1 | SSB (UniProt E7ERC4) | -0.137 | 0.12 | 0.186 | -0.105 | 0.444
2 | SVIP (UniProt Q8NHG7) | 0.02 | -0.048 | -0.052 | -0.069 | -0.028
3 | SLC30A9 (UniProt Q6PML9) | -0.013 | -0.045 | 0.003 | -0.013 | -0.105
4 | SFR1 isoform 2 (UniProt Q86XK3) | -0.035 | -0.005 | -0.01 | 0 | 0.072
5 | SMYD3 (UniProt Q9H7B4) | 0.028 | 0.05 | 0.035 | -0.001 | 
6 | SLC12A6 (UniProt Q9UHW9) | 0.006 | 0.017 | 0.017 | 0.036 | 0.008
7 | SRPK1 (UniProt Q96SB4) | -0.002 | -0.023 | 0.004 | -0.015 | -0.025
8 | TARDBP (UniProt Q13148) | -0.094 | -0.012 | 0.067 | -0.145 | -0.041
9 | SSU72 (UniProt Q9NP77) | 0.014 | 0.017 | 0.078 | 0.004 | -0.17
10 | SPATA5L1 (UniProt Q9BVQ7) | -0.019 | 0.036 | 0.006 | -0.007 | -0.039
11 | SPNS1 (UniProt Q9H2V7) | 0.05 | 0.017 | 0.023 | -0.076 | -0.019
12 | STK39 (UniProt Q9UEW8) | 0.011 | -0.056 | 0.049 | 0 | 0.078
13 | SLC38A1 (UniProt Q9H2H9) | 0.055 | -0.116 | 0.06 | -0.116 | -0.128
14 | SLC25A38 (UniProt Q96DW6) | 0.099 | 0 | 0.013 | -0.323 | -0.047
15 | STK26 (UniProt Q9P289) | -0.015 | -0.015 | 0.008 | -0.015 | 0.02
16 | TANGO6 (UniProt Q9C0B7) | 0.05 | -0.021 | -0.036 | 0.043 | -0.009
17 | SLC16A1 (UniProt P53985) | -0.015 | 0.002 | 0.042 | 0.077 | -0.245
18 | SNX6, A0A0A0MRI2 | 0.014 | 0.006 | 0.016 | 0.017 | 0.115
19 | SPIRE1 (UniProt Q08AE8) | -0.008 | 0.031 | -0.006 | -0.053 | -0.212
20 | SRM (UniProt P19623) | -0.007 | 0.029 | 0.001 | 0.009 | 0.039
21 | SKA1 (UniProt Q96BD8) | -0.03 | 0.005 | 0.025 | -0.018 | 0.018
22 | SRP54 (UniProt P61011) | 0.023 | 0.001 | 0.03 | 0.06 | 0.049
23 | SMAD9 (UniProt O15198) | 0.102 | -0.074 | 0.058 | -0.099 | 0.042
24 | SLC25A44 (UniProt Q96H78) | 0.042 | -0.044 | -0.014 | -0.004 | -0.17
25 | SULT1A1 (UniProt P50225) | -0.022 | -0.02 | 0 | 0.051 | 0.088
26 | SPG11 (UniProt Q96JI7) | -0.22 | -0.253 | 0.015 | 0.067 | 0.006
27 | SH3BP2 isoform 4 (UniProt P78314) | -0.05 | 0.211 | -0.124 | 0.035 | -0.021

Row | Target | log2 fold change [1] | log2 fold change [2] | log2 fold change [3] | log2 fold change [4] | log2 fold change [5]
28 | SRSF7 (UniProt Q16629) | -0.005 | 0.023 | 0.04 | 0.025 | -0.045
29 | SLC25A32 (UniProt Q9H2D1) | 0.032 | 0.014 | 0.016 | -0.053 | -0.06
30 | SLC26A6 (UniProt Q9BXS9) | -0.053 | 0.067 | 0.011 | -0.556 | -0.096
31 | SHKBP1 (UniProt Q8TBC3) | 0.016 | 0.02 | 0.077 | -0.027 | 0.007
32 | SMTN isoform 6 (UniProt P53814) | 0.053 | -0.011 | -0.01 | 0.01 | 0.081
33 | SLC20A1 (UniProt Q8WUM9) | 0.071 | -0.048 | 0.007 | -0.046 | 0.024
34 | SH3GL3 isoform 3 (UniProt Q99963) | 0.024 | 0.033 | 0.133 | -0.169 | -0.416
35 | SPR (UniProt P35270) | 0.113 | -0.031 | -0.027 | -0.034 | -0.067
36 | SMARCAD1 isoform 2 (UniProt Q9H4L7) | -0.006 | -0.036 | 0.014 | 0.014 | 0.035
37 | STOML2 (UniProt Q9UJZ1) | -0.008 | 0.004 | -0.027 | -0.025 | -0.008
38 | SOAT1 (UniProt P35610) | 0.041 | -0.002 | -0.008 | 0.282 (active) | -0.06
39 | STK24 (UniProt B4DR80) | -0.025 | 0.003 | -0.041 | -0.019 | -0.055
40 | SMC6 (UniProt Q96SB8) | -0.049 | 0.006 | 0.014 | -0.036 | -0.047
41 | TANK (UniProt Q92844) | 0.04 | -0.088 | -0.023 | -0.079 | -0.025
42 | SRSF2 (UniProt Q01130) | 0.023 | -0.011 | 0 | -0.058 | -0.129
43 | SHC1 isoform 6 (UniProt P29353) | 0.019 | 0.006 | 0.056 | 0.087 | 0.25
44 | SOX5 (UniProt P35711) | -0.092 | -0.052 | 0.076 | -0.005 | 0
45 | STARD3 isoform 3 (UniProt Q14849) | -0.015 | 0.007 | 0 | -0.004 | 0
46 | SH3BGRL2 (UniProt Q9UJC5) | 0.048 | 0.085 | -0.027 | -0.001 | 0.083
47 | SHCBP1 (UniProt Q8NEM2) | 0.056 | 0.012 | -0.032 | -0.022 | -0.039
48 | SSBP3 (UniProt Q9BWW4) | -0.113 | -0.031 | 0.062 | -0.06 | -0.005
49 | SMC3 (UniProt Q9UQE7) | -0.002 | 0.011 | -0.011 | 0.037 | 0.022
50 | STK38 (UniProt Q15208) | -0.089 | -0.02 | -0.014 | -0.012 | -0.066
51 | SLC25A25 isoform 3 (UniProt Q6KCM7) | 0.064 | -0.027 | 0.013 | 0.034 | 0.023
52 | SLC27A2 (UniProt O14975) | 0.198 | -0.064 | -0.043 | -0.063 | -0.05
53 | SH3BP5L (UniProt Q7L8J4) | 0.015 | 0.015 | 0.047 | 0.01 | -0.024
